Here are results for 54 molecules from ChEMBL document CHEMBL4513216, “Probing the Open Global Health Chemical Diversity Library for Multistage-Active Starting Points for Next-Generation Antimalarials” (ACS Infect Dis, 2020).

The structures appear in SMILES notation. The campaign covered roughly 69,000 compounds. About 8,600 (12%) showed an effect of 50% or more. The full list was thinned out, with strong results kept by preference.

This experiment deals with Plasmodium berghei. The experiment is described as follows: Screen against P. berghei liver stage (PbLuc), transformed with Luciferase, at 10uM. The experiment is classed as functional, HepG2. As to conditions: tested at 10 uM.
On to `CC(C)SCc1cccc(NC(=O)NCCc2nnc[nH]2)c1`, for which the INHIBITION turned out to be 56.3%.
On to `Cn1cnc2cc(CCC(=O)Nc3n[nH]c(C4CC4)n3)ccc21`, for which the INHIBITION stood at 41.5%.
As to `c1ccc(OC2COC3(CCN(Cc4ccccn4)CC3)C2)cc1` (centres undefined), the INHIBITION turned out to be 81.2%.
The figure for `CCS(=O)(=O)N1CCc2nc(N3CCOCC3)nc(N(C)C)c2CC1` is 55.6%.
With `COc1cccc(-c2cc(C3=NC(=CN4CCN(C)CC4)NO3)[nH]n2)c1` the figure was 33.1%; with `O=S(=O)(N1CCCC1)N1CCc2sccc2C1`, 82.4%.
For `Cc1nc2c(c(C)c1CC(=O)NCc1ccco1)c(=O)[nH]n2C`, the INHIBITION is 13.6%.
On to `Cc1cccc(CN2CCCn3c(nnc3Cn3cccn3)C2)n1`, for which the INHIBITION came to -23%.
The figure for `O=C(Nc1cccnc1)[C@@H]1C[C@H]2OCC[C@H]2N(Cc2ccsc2)C1` is -2.84%; for `COc1ccc(Oc2ncccc2NC(=O)N2CCOCC2)cc1` it is 55.5%; for `CSC1(CNC(=O)NC(C)c2ccc(F)c(F)c2)CCOCC1` (centres undefined) it is 65.3%.
Consider `CCN1CCC2(CCC1=O)CN(C1CCOCC1)CCN2C` (centres undefined), for which the INHIBITION came out at -10.9%.
With `Cn1ncc2c1C(COCC1CC1)CN(C(=O)c1cscn1)C2` (centres undefined) the figure was 34.6%; with `CNc1nc2c(s1)C(c1c(Cl)cccc1Cl)CC(=O)N2` (centres undefined), 15%.
With `CC(C)Oc1ccccc1NC(=O)N1CCC(n2cncn2)CC1` the figure was 56.6%; with `COCCN1CC(O)CN(C(=O)c2ccc(SC)cc2)CC1=O` (centres undefined), 29%.
The figure for `CS(=O)(=O)N1CCN(C(=O)c2cccc(Cl)c2)CC2(CNC(=O)C2)C1` (centres undefined) is 13.7%; for `CCN1CC2(CC1=O)CN(Cc1cnn(C)c1)CCN(C(C)=O)C2` (centres undefined) it is -2.53%.
Consider `c1cn(-c2ccc(N3CCC(NC4CC4)CC3)cc2)cn1`, for which the INHIBITION turned out to be 56.2%.
The figure for `Cc1cccnc1N1CCN(Cc2cc(O)c3cccc(F)c3n2)CC1` is 18.6%.
With `CCCOCC(=O)NC1CCc2nc(C)cn2C1` (centres undefined) the figure was 1.58%; with `CCC[C@H]1CN(Cc2ccc3c(c2)OCCO3)C[C@@H]1NC(=O)COC`, 37.6%.
The figure for `O=C(NCc1ccco1)N1CCCCC1c1nc(C2CC2)no1` (centres undefined) is 16%; for `O=C(O)c1cccnc1CN1CCCC1CCc1ccccc1` (centres undefined) it is 51.2%.
Consider `Cc1ccc(-c2noc(CN3CCOC(Cn4cccn4)C3)n2)cc1` (centres undefined), for which the INHIBITION is on record as 48.6%.
The figure for `CN(C)CCNC(=O)c1ccc(S(=O)(=O)N[C@@H]2CCNC2)cc1` is 87.9%; for `CCOc1ccc(C#N)cc1NCC(=O)Nc1cc(C)no1` it is 7.7%.
As to `COCCCNC(=O)CN(C)C(=O)c1cc(Cl)ccc1O`, the INHIBITION is given as -15.8%.
With `CC(C)=CCN1CCN(C(=O)C2CC2)CC1` the figure was 21.5%.
The figure for `COc1ccc(C(NCc2cccc(O)c2)C2CC2)cc1` (centres undefined) is 3.84%; for `CN1CC[C@]2(CN(S(C)(=O)=O)C[C@H]2c2ccccc2)C1=O` it is 48.4%; for `Cc1cc(-c2cc(S(=O)(=O)N3C[C@H](C4CC4)[C@@H](N)C3)c(C)s2)[nH]n1` it is 25.5%.
The figure for `Cc1cnn(Cc2ccc(NC(=O)N3CCCCC3CO)cc2)c1` (centres undefined) is -0.378%; for `COCCN1C[C@@H]2[C@@H](OC)CCN(Cc3cccs3)[C@@H]2C1` it is 16.8%.
For `CCC(CO)N(CC=C(C)C)Cc1ccsc1` (centres undefined), the INHIBITION turned out to be 55%.
Regarding `CC(=O)N(Cc1ncc(C)o1)C1CCN(Cc2nnc(C3CC3)o2)C1` (centres undefined), the INHIBITION was 34.9%.
Take `O=C1O[C@@H]2CN(Cc3cc4ccccc4s3)C[C@@H]2N1Cc1ccccn1`: the INHIBITION is 36.5%.
The figure for `Cc1nccn1CC1CCCN(S(=O)(=O)c2cnn(C)c2)C1` (centres undefined) is 42.5%.
The figure for `COCCc1noc(CN2CCCC2c2c(C)nn(C)c2Cl)n1` (centres undefined) is 5.9%; for `CC(=O)NCC(=O)N1CCC(c2cncc(Oc3cccnc3)n2)CC1` it is 9.93%; for `N#Cc1c2n(c3c(=O)[nH]cnc13)CCCCC2` it is 23.5%.
With `Cn1nnc2c1CCN(CC1CC1)C2COCC1CC1` (centres undefined) the figure was 38.5%; with `COC(=O)CN1CCCN(C(=O)CCOc2cccc(C)c2C)CC1`, 29.7%; with `CCOc1ccc(C(=O)CCC(=O)NCCc2nncn2CC)cc1C`, 15%.
Regarding `CC(C)c1nsc(N2CCS(=O)(=O)CC2)n1`, the INHIBITION is on record as -16.3%.
The figure for `NC(=O)NC1CCN(Cc2ccc(Br)c(F)c2)CC1` is 1.45%; for `O=C(c1ccc(Cl)cc1)N1CCC(N2CCOC2=O)CC1` it is 41.6%; for `Cc1nn(C)c2nc(N3CCC(C(O)c4ccccn4)CC3)sc12` (centres undefined) it is 55.4%.
With `Cc1ccc(S(=O)(=O)Nc2ccc(-n3cccc3C(=O)O)c(C)c2)cc1` the figure was 56%; with `NC(=O)c1cnn2c1NCC(CNC1(c3ccccc3)CCC1)C2` (centres undefined), 33.7%; with `Cc1cc(C[S+]([O-])Cc2ccccc2F)no1` (centres undefined), 40.7%.
With `Cc1ccc(C(=O)Nc2nn[nH]n2)s1` the figure was 2.61%; with `CC[C@@H](CO)NC(=O)c1cccc(CCC(C)(C)O)c1`, 5.78%; with `CC(C)OCCCNC(=O)c1c(-n2cnnn2)sc2c1CCCC2`, 20.1%.
